# Experimental data reported in PubChem BioAssay AID1159580 (chemical genetic matrix, 2015).
# The whole screen tested about 5,500 compounds, of which about 2,000 (36%) were called active. Roughly 18% stayed inconclusive and do not appear here. Some of the results follow. Unmarked numbers belong to inactive results. Rule as the data show it: active = normalized growth mostly below about 0.91 (no sharp cut-off); inconclusive = no clear call, values can overlap the other calls; inactive = mostly above about 0.92.
# Experiment: chemical genetic growth profiling, strain panel (AID 1159580);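 also: tested at 20 µM; growth read once vehicle control cultures reached saturation at 30 °C; 1 = growth at the plate median or of vehicle wells; lower values mean less growth of the strain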
# Settings: growth OD
compound,measurement,setting,value
C[C@H](CCC(=O)O)[C@H]1CCC2C3C(CC[C@@]21C)[C@@]1(C)CC[C@@H](O)C[C@H]1C[C@@H]3O (stereo partly specified),normalized growth,"S. cerevisiae deletion strains, locus YKL009W, strain mrt4, stronger effect = lower value",0.807 (active)
same,normalized growth,"S. cerevisiae deletion strains, locus YKL068W, stronger effect = lower value",0.989
same,normalized growth,"S. cerevisiae deletion strains, locus YKL085W, strain MDH1 (second series), stronger effect = lower value",0.953
same,normalized growth,"S. cerevisiae deletion strains, locus YKL085W, strain MDH1, stronger effect = lower value",0.953
same,normalized growth,"S. cerevisiae deletion strains, locus YKL160W, strain elf1, stronger effect = lower value",0.977
same,normalized growth,"S. cerevisiae deletion strains, locus YKL190W, strain CNB1, stronger effect = lower value",0.99
same,normalized growth,"S. cerevisiae deletion strains, locus YKR001C, strain vps1, stronger effect = lower value",0.963
same,normalized growth,"S. cerevisiae deletion strains, locus YKR026C, strain gcn3, stronger effect = lower value",0.997
same,normalized growth,"S. cerevisiae deletion strains, locus YKR091W, strain srl3, stronger effect = lower value",0.99
same,normalized growth,"S. cerevisiae deletion strains, locus YLL001W, strain dnm1, stronger effect = lower value",0.953
same,normalized growth,"S. cerevisiae deletion strains, locus YLL026W, stronger effect = lower value",0.987
same,normalized growth,"S. cerevisiae deletion strains, locus YLL041C, strain sdh2, stronger effect = lower value",1
same,normalized growth,"S. cerevisiae deletion strains, locus YLR027C, strain aat2, stronger effect = lower value",0.983
same,normalized growth,"S. cerevisiae deletion strains, locus YLR039C, strain RIC1, stronger effect = lower value",0.828
same,normalized growth,"S. cerevisiae deletion strains, locus YLR058C, strain SHM2, stronger effect = lower value",0.984
same,normalized growth,"S. cerevisiae deletion strains, locus YLR102C, strain apc9, stronger effect = lower value",0.972
same,normalized growth,"S. cerevisiae deletion strains, locus YLR113W, strain HOG1, stronger effect = lower value",0.937
same,normalized growth,"S. cerevisiae deletion strains, locus YLR221C, strain rsa3, stronger effect = lower value",1.05
same,normalized growth,"S. cerevisiae deletion strains, locus YLR258W, strain gsy2, stronger effect = lower value",1.02
same,normalized growth,"S. cerevisiae deletion strains, locus YLR262C, strain YPT6 (second series), stronger effect = lower value",0.795 (active)
same,normalized growth,"S. cerevisiae deletion strains, locus YLR262C, strain YPT6, stronger effect = lower value",0.776
same,normalized growth,"S. cerevisiae deletion strains, locus YLR268W, strain sec22, stronger effect = lower value",0.929
same,normalized growth,"S. cerevisiae deletion strains, locus YLR320W, strain mms22, stronger effect = lower value",1.03
same,normalized growth,"S. cerevisiae deletion strains, locus YLR330W, strain CHS5, stronger effect = lower value",0.996
same,normalized growth,"S. cerevisiae deletion strains, locus YLR342W, strain FKS1 (second series), stronger effect = lower value",0.965
same,normalized growth,"S. cerevisiae deletion strains, locus YLR342W, strain FKS1, stronger effect = lower value",0.946
same,normalized growth,"S. cerevisiae deletion strains, locus YLR357W, strain rsc2, stronger effect = lower value",1.06
same,normalized growth,"S. cerevisiae deletion strains, locus YLR370C, strain arc18, stronger effect = lower value",0.964
same,normalized growth,"S. cerevisiae deletion strains, locus YLR371W, strain rom2, stronger effect = lower value",0.987
same,normalized growth,"S. cerevisiae deletion strains, locus YLR384C, strain iki3, stronger effect = lower value",0.967
same,normalized growth,"S. cerevisiae deletion strains, locus YLR418C, strain cdc73, stronger effect = lower value",0.965
same,normalized growth,"S. cerevisiae deletion strains, locus YML016C, strain PPZ1, stronger effect = lower value",0.978
same,normalized growth,"S. cerevisiae deletion strains, locus YML032C, strain rad52, stronger effect = lower value",0.95
same,normalized growth,"S. cerevisiae deletion strains, locus YML120C, strain ndi1, stronger effect = lower value",0.962
same,normalized growth,"S. cerevisiae deletion strains, locus YML124C, strain tub3, stronger effect = lower value",0.986
same,normalized growth,"S. cerevisiae deletion strains, locus YMR058W, strain fet3, stronger effect = lower value",0.997
same,normalized growth,"S. cerevisiae deletion strains, locus YMR078C, strain ctf18, stronger effect = lower value",0.972
same,normalized growth,"S. cerevisiae deletion strains, locus YMR125W, strain sto1, stronger effect = lower value",1.03
same,normalized growth,"S. cerevisiae deletion strains, locus YMR129W, stronger effect = lower value",0.988
same,normalized growth,"S. cerevisiae deletion strains, locus YMR205C, strain PFK2, stronger effect = lower value",0.985
same,normalized growth,"S. cerevisiae deletion strains, locus YMR223W, strain ubp8, stronger effect = lower value",1
same,normalized growth,"S. cerevisiae deletion strains, locus YMR231W, strain pep5, stronger effect = lower value",0.959
same,normalized growth,"S. cerevisiae deletion strains, locus YMR263W, strain SAP30, stronger effect = lower value",1
same,normalized growth,"S. cerevisiae deletion strains, locus YMR307W, strain GAS1, stronger effect = lower value",0.88
same,normalized growth,"S. cerevisiae deletion strains, locus YNL067W, strain RPL9B, stronger effect = lower value",0.972
same,normalized growth,"S. cerevisiae deletion strains, locus YNL071W, strain lat1, stronger effect = lower value",1.01
same,normalized growth,"S. cerevisiae deletion strains, locus YNL128W, strain TEP1, stronger effect = lower value",0.99
same,normalized growth,"S. cerevisiae deletion strains, locus YNL153C, strain GIM3, stronger effect = lower value",1
same,normalized growth,"S. cerevisiae deletion strains, locus YNL183C, strain NPR1, stronger effect = lower value",0.921
same,normalized growth,"S. cerevisiae deletion strains, locus YNL209W, strain ssb2, stronger effect = lower value",1.01
same,normalized growth,"S. cerevisiae deletion strains, locus YNL233W, strain BNI4, stronger effect = lower value",1.02
same,normalized growth,"S. cerevisiae deletion strains, locus YNL248C, strain rpa49, stronger effect = lower value",1.02
same,normalized growth,"S. cerevisiae deletion strains, locus YNL250W, strain rad50, stronger effect = lower value",0.978
same,normalized growth,"S. cerevisiae deletion strains, locus YNL271C, strain bni1, stronger effect = lower value",0.956
same,normalized growth,"S. cerevisiae deletion strains, locus YNL298W, strain CLA4, stronger effect = lower value",0.937
same,normalized growth,"S. cerevisiae deletion strains, locus YNL307C, strain MCK1, stronger effect = lower value",0.979
same,normalized growth,"S. cerevisiae deletion strains, locus YNL322C, strain KRE1 (second series), stronger effect = lower value",0.981
same,normalized growth,"S. cerevisiae deletion strains, locus YNL322C, strain KRE1, stronger effect = lower value",0.993
same,normalized growth,"S. cerevisiae deletion strains, locus YNR049C, strain mso1, stronger effect = lower value",0.993
same,normalized growth,"S. cerevisiae deletion strains, locus YNR052C, strain pop2, stronger effect = lower value",0.971
same,normalized growth,"S. cerevisiae deletion strains, locus YOL006C, strain TOP1, stronger effect = lower value",0.931
same,normalized growth,"S. cerevisiae deletion strains, locus YOL012C, strain htz1",0.86
same,normalized growth,"S. cerevisiae deletion strains, locus YOL147C, strain pex11, stronger effect = lower value",0.983
same,normalized growth,"S. cerevisiae deletion strains, locus YOR001W, strain rrp6, stronger effect = lower value",0.947
same,normalized growth,"S. cerevisiae deletion strains, locus YOR061W, strain CKA2, stronger effect = lower value",0.977
same,normalized growth,"S. cerevisiae deletion strains, locus YOR069W, strain VPS5, stronger effect = lower value",0.989
same,normalized growth,"S. cerevisiae deletion strains, locus YOR070C, strain gyp1, stronger effect = lower value",1
same,normalized growth,"S. cerevisiae deletion strains, locus YOR080W, strain dia2, stronger effect = lower value",0.972
same,normalized growth,"S. cerevisiae deletion strains, locus YOR083W, strain WHI5, stronger effect = lower value",0.969
same,normalized growth,"S. cerevisiae deletion strains, locus YOR106W, strain vam3, stronger effect = lower value",0.951
same,normalized growth,"S. cerevisiae deletion strains, locus YOR136W, strain idh2, stronger effect = lower value",1
same,normalized growth,"S. cerevisiae deletion strains, locus YOR144C, strain elg1, stronger effect = lower value",0.984
same,normalized growth,"S. cerevisiae deletion strains, locus YOR184W, strain ser1, stronger effect = lower value",0.921
same,normalized growth,"S. cerevisiae deletion strains, locus YOR231W, strain MKK1, stronger effect = lower value",0.952
same,normalized growth,"S. cerevisiae deletion strains, locus YOR265W, strain rbl2, stronger effect = lower value",0.99
same,normalized growth,"S. cerevisiae deletion strains, locus YOR270C, strain vph1, stronger effect = lower value",0.945
same,normalized growth,"S. cerevisiae deletion strains, locus YOR290C, strain snf2, stronger effect = lower value",1.03
same,normalized growth,"S. cerevisiae deletion strains, locus YOR316C, strain cot1, stronger effect = lower value",0.982
same,normalized growth,"S. cerevisiae deletion strains, locus YPL051W, strain arl3, stronger effect = lower value",1
same,normalized growth,"S. cerevisiae deletion strains, locus YPL055C, strain LGE1, stronger effect = lower value",1.01
same,normalized growth,"S. cerevisiae deletion strains, locus YPL078C, strain atp4, stronger effect = lower value",0.931
same,normalized growth,"S. cerevisiae deletion strains, locus YPL106C, strain sse1, stronger effect = lower value",0.993
same,normalized growth,"S. cerevisiae deletion strains, locus YPL240C, strain hsp82, stronger effect = lower value",1.01
same,normalized growth,"S. cerevisiae deletion strains, locus YPL241C, strain CIN2, stronger effect = lower value",0.993
same,normalized growth,"S. cerevisiae deletion strains, locus YPL256C, strain CLN2, stronger effect = lower value",0.936
same,normalized growth,"S. cerevisiae deletion strains, locus YPR119W, strain clb2, stronger effect = lower value",0.977
same,normalized growth,"S. cerevisiae deletion strains, locus YPR141C, strain kar3, stronger effect = lower value",0.97
same,normalized growth,"S. cerevisiae deletion strains, locus YPR163C, strain tif3, stronger effect = lower value",0.981
same,normalized growth,"S. cerevisiae deletion strains, locus YPR167C, strain met16, stronger effect = lower value",0.987
same,normalized growth,"S. cerevisiae deletion strains, strain wtn01, stronger effect = lower value",0.971
same,normalized growth,"S. cerevisiae strains, strain wild type, stronger effect = lower value",0.994
